Measured values from PubChem BioAssay (NCATS).
Inconclusive results are not listed. The source made the active and inactive calls. The call rests on the fitted dose curve; in most records, active means well fitted activation curve with a large enough effect in the signal ratio, with a control signal flat (not every such curve was filed as active); inconclusive means small, poorly fitted or top-dose-only effect, or effect the other way, or a change in a side signal; inactive means flat fitted curve, though single readings scatter; the % refers to the signal ratio.

test: qHTS Assay for Identification of Small Molecule Agonists for Hypoxia Response Element Signaling Pathway (AID 914); conditions: ME-180 (cervical carcinoma) HRE-bla reporter, beta-lactamase ratio, CoCl2, 17 h; activation: stronger effect = higher value; on activation: % of control where 0% means no effect
Excerpt: NIH Molecular Libraries Screening Centers Network [MLSCN]
NIH Chemical Genomics Center [NCGC]
Hypoxia-inducible factor-1 (HIF-1) is the major hypoxia-regulated transcription factor that controls cellular responses to low oxygen concentration. HIF-1 is composed of two subunits: hypoxia responsive HIF-1 alpha and constitutively expressed HIF-1 beta, which is also known as aryl hydrocarbon receptor nuclear translocator. During hypoxic conditions, HIF-1 alpha heterodimerizes with HIF-1 beta and translocates into the nucleus where the HIF-1 complex binds to the hypoxia-response element (HRE) and activates expression of target genes such as VEGF (vascular endothelial growth factor). HIF-1 alpha protein levels are elevated in many solid tumors, including those of the cervix and brain. Within tumors, cells that are the greatest distance from blood vessels and therefore the most hypoxic express the highest levels of HIF-1 alpha. Therapeutic blockade of the HIF-1 signaling pathway in cancer cells therefore provides an attractive strategy for development of anticancer drugs.
Using a beta-lactamase reporter-gene under control of the hypoxia response element, a cell-based assay [CellSensor(TM) HRE-bla ME-180 developed by Invitrogen Corp.] was used to measure hypoxia-induced signaling. Library compounds were measured for their ability to positively modulate the action of EC50 CoCl2 on reporter gene activity. Compounds were screened in a titration series in 1536-well format. Positive modulators were identified based on the AC50 values derived from the screening data.
NCGC Assay Protocol Summary:
2500 cells/5uL in Opti-MEM medium containing 0.5% dialyzed FBS, 0.1 mM NEAA, 1 mM sodium pyruvate and 10 mM HEPES was dispensed into 1536-well plates and cells were cultured at 37 degrees Celsius overnight. Next day 23 nL of compounds or DMSO were delivered to each well using a pin tool, and 1uL of EC50 level of CoCl2, or EC100 level of CoCl2, or assay medium was added. And then the plates were incubated at 37 degrees Celsius for 17 hours. 1 uL of CCF4-dye mixture was added to each well. After incubated at room temperature for 2.5 hours the plates were measured on an EnVision plate reader at Excitation 405nm, Emission1=460nm and Emission 2=530nm. The %Activity was determined from the ratio of 460nm/530nm.
Potency means the concentration at half of the fitted maximal effect.

| Structure (SMILES) | activation | Potency |
| --- | --- | --- |
| O[C@H](C[C@@H]1CCCCN1)c1ccc2c(c1)oc1ccccc12 | -0.884% (inactive) |  |
| O=C(O)CCCc1ccc2ccccc2c1 | -6.23% (inactive) |  |
| C[C@@]1(C(=O)O)CCC[C@@H]1C(=O)O | 4.07% (inactive) |  |
| CC(C)(C)c1ccc(O)c(CN(Cc2c(O)ccc3ccccc23)C2CCCCC2)c1 | 2.73% (inactive) |  |
| Cc1cc(C2(c3cc(C)c(O)c(C(=O)O)c3)OS(=O)(=O)c3ccccc32)cc(C(=O)O)c1O | -3.84% (inactive) |  |
| OC[C@@H]1O[C@@H](n2cnc3c(NC4CCCCC4)ncnc32)[C@@H](O)[C@H]1O | -22.9% (inactive) |  |
| CC(=O)O[C@]1(C)N=NC2(CCCCC2)O1 | 14.3% (inactive) |  |
| NC(=O)Nc1n[nH]c(-c2ccccc2)n1 | 12.6% (inactive) |  |
| Cc1cc(SCC(=O)c2ccc(Br)cc2)cc(C)[o+]1 | 15.2% (inactive) |  |
| O=C(O)[C@@H]1CCCN1Cc1ccc2c(c1)OCO2 | 7.45% (inactive) |  |
| COc1ccc(C(=O)N2CCC3(CCCN(C(=O)Nc4cccc(F)c4)C3)CC2)cc1 | -19.5% (inactive) |  |
| O=c1c(-c2cccs2)nc2cnc(Oc3ccccc3)nc2n1C1CC1 |  | 3.16 µM (active) |
| CN1CCN(c2ncc3nc(-c4cccs4)c(=O)n(C[C@H]4CCCO4)c3n2)CC1 |  | 3.16 µM (active) |
| Nc1nc(-c2cccs2)cs1 | -9.81% (inactive) |  |
| O=C1c2ccccc2-c2ccc(NC(=O)[C@H]3CCCC[C@@H]3C(=O)O)cc21 | -7.45% (inactive) |  |
| COc1cccc(Nc2ncc3nc(-c4ccccc4)c(=O)n(C4CC4)c3n2)c1 |  | 3.16 µM (active) |
| Cc1cc(=O)[nH]c2cc3oc4ccccc4c3cc12 | -6.85% (inactive) |  |
| O=c1c(-c2ccccc2)nc2cnc(N3CCNCC3)nc2n1Cc1ccc(F)cc1 |  | 3.16 µM (active) |
| CCNc1ncc2nc(CCc3ccccc3)c(=O)n(-c3ccc(OC)cc3)c2n1 | -1.93% (inactive) |  |
| O=S(=O)(O)c1ccc(-c2nnc(-c3ccccn3)nc2-c2ccc(S(=O)(=O)O)o2)o1 | 8.26% (inactive) |  |

| Structure (SMILES) | activation | Potency |
| --- | --- | --- |
| NCC[C@H](N)C(=O)O | -6.29% (inactive) |  |
| COc1ccc(/C=C(\C#N)C(N)=O)c(OC)c1 | -21.9% (inactive) |  |
| C/C(C[n+]1ccccc1)=N\N=C(N)N | 3.43% (inactive) |  |
| N=C(N)[C@H](N=Nc1ccccc1)C(N)=O | 1% (inactive) |  |
| CC1(C)[C@@H]2CC[C@]1(C)[C@@H](OC(=O)CSC#N)C2 | -0.299% (inactive) |  |
| COCCn1c(=O)c(-c2cccc(C#N)c2)nc2cnc(N3CCNCC3)nc21 |  | 3.16 µM (active) |
| c1cc(CSc2ncnc3nc[nH]c23)ccn1 | -3.44% (inactive) |  |
| CC(C)CNc1nc2ncnc(N)c2[nH]1 | 10.3% (inactive) |  |
| Nc1ccc(-c2ccc(Nc3cc(S(=O)(=O)O)c(N)c4c3C(=O)c3ccccc3C4=O)cc2)c(S(=O)(=O)O)c1 | -7.34% (inactive) |  |
| N#Cc1c(NC(=O)CCC(=O)O)ccc2ccccc12 | 3.84% (inactive) |  |
| O=C(O)[C@@H](Br)[C@@H](Br)c1ccccc1[N+](=O)[O-] | 6.66% (inactive) |  |
| O=C(O)CC[C@@]1(c2ccccc2)NC(=O)NC1=O | -0.349% (inactive) |  |
| CC(C)Cn1cnc2c(SCc3ccccn3)nc(N)nc21 | 13.1% (inactive) |  |
| CCCCn1cnc2c(c(CC#N)nn2-c2ccccc2)c1=N | 16.2% (inactive) |  |
| O=C1NC(=O)[C@@](Cc2ccccc2)(c2cccnc2)N1 | 5.55% (inactive) |  |
| O=C(C[C@@H](C(=O)O)N1CCOCC1)c1ccccc1 | 16% (inactive) |  |
| NCCC1([N+](=O)[O-])CCNCC1 | 13.3% (inactive) |  |
| CCOC(=O)C1=C(C)NC(=O)N[C@@H]1c1coc2cc(C)cc(C)c2c1=O | 23.8% (inactive) |  |
| N#CCCn1c(=O)c(-c2cccs2)nc2cnc(Oc3cccc(Cl)c3)nc21 |  | 1.58 µM (active) |
| O=S(=O)(c1ccccc1)N1CN2CN(C1)CN(S(=O)(=O)c1ccccc1)C2 | -1.12% (inactive) |  |
